Measurements as given in PubChem BioAssay AID2650 (Broad Institute, 2010).
Among all 320,000 compounds or so, about 320 (0.1%) were called active.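 How the source made its calls: active means more than half of replicates show inhibition above 20%; inconclusive means some but at most half of replicates above 20% inhibition; inactive means no replicate shows inhibition above 20%.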 Only a selection was taken, and actives are over-represented in it overall.

The compounds below were run against Glycogen synthase kinase-3 alpha (Homo sapiens) (UniProt P49840) (assay: blockers of GSK3A enzyme activity – biochemical, luminescence, cell-free homogeneous, HTS, primary screen (AID 2650;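 further: GST-tagged GSK-3 alpha with peptide substrate and 25 µM ATP; 0% = DMSO neutral wells and 100% = GW8510 positive control wells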)). Conditions: GSK-3 alpha kinase, ADP-Glo luminescence, 60 min; at 10 µM; hits give high values.
Glycogen synthase kinase-3 alpha (Homo sapiens), sequence (P49840 whole entry, looked up): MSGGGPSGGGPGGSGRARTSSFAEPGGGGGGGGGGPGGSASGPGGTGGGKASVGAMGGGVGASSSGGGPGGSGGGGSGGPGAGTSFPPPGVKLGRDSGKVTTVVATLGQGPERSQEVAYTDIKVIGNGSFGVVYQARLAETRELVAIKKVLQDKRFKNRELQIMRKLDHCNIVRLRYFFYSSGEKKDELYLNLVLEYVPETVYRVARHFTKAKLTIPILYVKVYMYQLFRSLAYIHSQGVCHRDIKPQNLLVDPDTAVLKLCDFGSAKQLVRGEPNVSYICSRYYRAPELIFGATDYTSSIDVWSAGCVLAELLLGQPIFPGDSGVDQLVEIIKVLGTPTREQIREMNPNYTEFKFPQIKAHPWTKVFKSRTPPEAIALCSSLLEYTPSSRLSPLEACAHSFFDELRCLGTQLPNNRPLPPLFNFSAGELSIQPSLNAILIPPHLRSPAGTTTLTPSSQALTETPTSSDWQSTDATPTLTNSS
In the case of `Cc1ccc(C(=O)N/N=C\c2cc(Br)c(Br)o2)cn1`, the inhibition was 2.23% (inactive). For `Cc1c(Cl)cccc1NC(=O)NCc1ccc(C)n1C`, the inhibition was -2.74% (inactive). In the case of `COC(=O)c1cc(CNC(=O)CC(C)c2ccccc2)ccc1OC` (stereo not given), the inhibition was -0.449% (inactive). In the case of `O=C(CSc1nc2nccnc2c(=O)n1Cc1cccs1)Nc1ccccc1F`, the inhibition was 1.43% (inactive). For `O=C(OCC1O[C@@H](OC(=O)c2cc(O)c(O)c(O)c2)[C@@H](OC(=O)c2cc(O)c(O)c(O)c2)[C@@H](OC(=O)c2cc(O)c(O)c(O)c2)[C@@H]1OC(=O)c1cc(O)c(O)c(O)c1)c1cc(O)c(O)c(O)c1` (stereo not given in full), the inhibition was 57.5% (active). `N#Cc1ccc(OCC(=O)NC(=O)NC2CCS(=O)(=O)C2)cc1` (stereo not given) was tested, and the inhibition was 0.468% (inactive). For `CCN(CC)CCOC(=O)c1ccc(NC(=O)CNC(=O)c2ccccc2)cc1`, the inhibition was -1.2% (inactive). In the case of `CC(=NNC(=O)c1ccc2nc[nH]c2c1)c1ccc(Br)cc1`, the inhibition was 0.652% (inactive). `Cc1ccccc1-c1cc(C(=O)NCc2cccs2)n(CC2CC(c3cccnc3)=NO2)n1` (stereo not given) was tested, and the inhibition was 8.15% (inactive). With `FC(F)(F)COc1nc(N2CCCCC2)nc(N2CCNCC2)n1` the inhibition was -3.54% (inactive). `CCCc1nc2oc3c(=O)[nH]cnc3c2c2c1COC(C)(C)C2` was tested, and the inhibition was 3.6% (inactive). `Nn1c(SCC(=O)Nc2ccc3c(c2)CCC3)nnc1C1CC1` was tested, and the inhibition was -1.28% (inactive). For `COc1ccc(Cn2c(C)c(C)c(C#N)c2NC(=O)Nc2ccc(F)cc2)cc1`, the inhibition was -1.46% (inactive). `O=C(CN1C(=O)NC2(CCCCCC2)C1=O)NCc1ccc(F)cc1` was tested, and the inhibition was -1.44% (inactive). In the case of `CC(C)c1nc(SCC(=O)NC(=O)NC(C)(C)C)n[nH]1`, the inhibition was -2.13% (inactive). With `CCOC(=O)c1ccccc1NC(=O)COC(=O)CCC(=O)N1CCOCC1` the inhibition was 8.47% (inactive). For `N#Cc1ccccc1CN1C(=O)S/C(=C/c2cccn2-c2cccc(C(=O)O)c2)C1=O`, the inhibition was 3.06% (inactive). In the case of `COc1ccccc1-c1nnc2n1N=C(c1ccc(OC(F)F)c(OCC3CC3)c1)CS2`, the inhibition was -2.55% (inactive). For `O=C(c1ccccc1F)N(Cc1ccccc1)Cc1ccccc1`, the inhibition was 0.121% (inactive). In the case of `CCCCCN(C(=O)NC(=O)Nc1ccccc1OC)S(C)(=O)=O`, the inhibition was -0.679% (inactive). `CCN1CCN(c2c(Cl)cccc2NC(=O)c2ccc(Br)o2)CC1` was tested, and the inhibition was 84.2% (active). `CCC(C)NCCOCCOc1ccc(Br)cc1C` (stereo not given) was tested, and the inhibition was -0.652% (inactive). In the case of `Cc1ccc(S(=O)(=O)NCC2CCC(C(=O)N3CCOCC3)CC2)cc1` (stereo not given), the inhibition was -1.46% (inactive). With `Nc1nc(SCC(=O)Nc2cc(C(F)(F)F)ccc2Cl)[nH]c(=O)c1NC(=O)c1ccco1` the inhibition was 0.858% (inactive). In the case of `OCCC1CN(Cc2ccccc2-c2ccco2)CCN1Cc1ccsc1` (stereo not given), the inhibition was -0.178% (inactive).
